Some test systems named below: NCI-H23 lung; NCI-H226 lung; NCI-H322M lung; HOP-62 NSCLC; NCI-H460 lung; HOP-92 NSCLC; NCI-H522 lung; A549/ATCC NSCLC; 786-0 renal; COLO 205 colon; DU-145 prostate; K-562 leukemia; MALME-3M melanoma; MDA-MB-231 breast; RXF 393 renal; SF-268 CNS; SF-295 CNS; SF-539 CNS; UACC-257 melanoma; M14 melanoma.
Holding throughout (test): NCI-60 one-dose screen, 48 h (100 = growth as untreated, 0 = no growth, -100 = all killed)
What all share (details): 10 µM unless noted

About 83,000 compounds went through this panel and 20% of them were active in at least one assay; those are over-represented in the sample as a whole.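 In brief: 96-well plates, 48 h treatment, single concentration, percent growth endpoint.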 Unmarked numbers belong to inactive results. Calls of active or inactive are those of the source. Rule for the calls: active = growth percent below 10; inactive = the rest.

Consider `Cc1cc2c(c(C)n1)CN(C(=O)Nc1nc(-c3cncs3)ccc1N)C2`, for which the growth with NCI-H23 lung is 104%; in the assay on NCI-H226 lung, 107%; in the assay with NCI-H322M lung, 97.8%; in the assay on HOP-62 NSCLC, 99.6%; in the assay with NCI-H460 lung, 106%; in the assay with HOP-92 NSCLC, 90.1%. Besides, the growth with NCI-H522 lung is 87.5%; in the assay with A549/ATCC NSCLC it was 111%; in the assay on 786-0 renal it was 102%; in the assay with COLO 205 colon it was 110%; in the assay with DU-145 prostate it was 107%; in the assay with K-562 leukemia, 101%. The growth with MALME-3M melanoma was 96.7%; in the assay with MDA-MB-231 breast it was 113%; in the assay on RXF 393 renal, 111%; with SF-268 CNS, 101%; in the assay with SF-295 CNS it was 99.5%; in the assay with SF-539 CNS, 86.5%. In addition, the growth was 103% with UACC-257 melanoma and 104% in the assay with M14 melanoma.

As to `CNC1=C([N+](=O)[O-])C(c2ccc(OC)cc2)C(C#N)=C(c2ccc[nH]2)O1` (stereo not given), the growth in the assay on NCI-H23 lung is 98.5%; in the assay with NCI-H226 lung, 102%; in the assay with NCI-H322M lung, 101%; with HOP-62 NSCLC it was 99%; in the assay on NCI-H460 lung it was 100%; in the assay on HOP-92 NSCLC it was 96.2%. The growth with NCI-H522 lung was 92.3%; with A549/ATCC NSCLC, 106%; in the assay on 786-0 renal, 106%; in the assay on COLO 205 colon, 107%; with DU-145 prostate, 107%; with K-562 leukemia it was 95.7%. For the same molecule, the growth in the assay on MALME-3M melanoma was 97.9%; with MDA-MB-231 breast it was 104%; with RXF 393 renal it was 113%; with SF-268 CNS, 103%; in the assay with SF-295 CNS, 101%; in the assay on SF-539 CNS, 99.2%. Also, the growth with UACC-257 melanoma is 106%; in the assay with M14 melanoma, 104%.

Regarding `CN(C)CC1C(=O)O[C@H]2[C@H]1CC/C(COC(=O)NCc1ccc(Cn3c(=O)sn(CCCI)c3=O)cc1)=C\CC[C@@]1(C)O[C@@H]21` (stereo not given in full), the growth is 55.3% with NCI-H23 lung; -27.4% (active) with NCI-H226 lung; 95.1% with NCI-H322M lung; 83.8% in the assay with HOP-62 NSCLC; 100% in the assay on NCI-H460 lung; -87.2% (active) in the assay with HOP-92 NSCLC. Further, the growth in the assay with NCI-H522 lung was -84.3% (active); in the assay on A549/ATCC NSCLC it was 101%; in the assay on 786-0 renal, -73.2% (active); with COLO 205 colon it was -63% (active); in the assay on DU-145 prostate it was -69.8% (active); in the assay with K-562 leukemia, -0.241% (active). Besides, the growth was -75.6% (active) in the assay with MALME-3M melanoma; 60.4% in the assay on MDA-MB-231 breast; -87% (active) in the assay with RXF 393 renal; 57.7% in the assay on SF-268 CNS; 96.8% in the assay with SF-295 CNS; 24.4% in the assay with SF-539 CNS. Further, the growth was -39.8% (active) in the assay with UACC-257 melanoma and -56.7% (active) in the assay on M14 melanoma.

With `CCCS(=O)(=O)Nc1cccc(Nc2ncnc3cc(NC(=O)CCl)ccc23)c1Cl`, the growth in the assay on NCI-H23 lung was -52.2% (active); with NCI-H226 lung, -18.3% (active); with NCI-H322M lung, 3.52% (active); in the assay on HOP-62 NSCLC, -77.3% (active); in the assay with NCI-H460 lung, -41.1% (active); with HOP-92 NSCLC it was -85.9% (active). Moreover, the growth is -60% (active) in the assay with NCI-H522 lung; -5.2% (active) in the assay with A549/ATCC NSCLC; -88.2% (active) with 786-0 renal; -68.9% (active) in the assay with COLO 205 colon; -92.8% (active) with DU-145 prostate; 0% (active) in the assay with K-562 leukemia. The growth was -79.2% (active) in the assay on MALME-3M melanoma; -72.5% (active) in the assay with MDA-MB-231 breast; -87.3% (active) in the assay with RXF 393 renal; -55.9% (active) with SF-268 CNS; -80.5% (active) in the assay on SF-295 CNS; -85% (active) with SF-539 CNS. In addition, the growth in the assay on UACC-257 melanoma was 10.3%; in the assay on M14 melanoma, -43.5% (active).

With `CCCn1cnc2c(c1=N)C(c1ccc(Cl)cc1)c1sc3c(F)cccc3c1O2` (stereo not given), the growth in the assay with NCI-H23 lung is 81.8%; in the assay with NCI-H226 lung, 85.5%; in the assay on NCI-H322M lung, 75.6%; in the assay with HOP-62 NSCLC, 96.9%; in the assay with NCI-H460 lung, 66.2%; with HOP-92 NSCLC, 79.3%. Moreover, the growth was 69.7% in the assay with NCI-H522 lung; 76% in the assay on A549/ATCC NSCLC; 69.3% with 786-0 renal; -67.9% (active) with COLO 205 colon; 82.2% in the assay with DU-145 prostate; 29.1% in the assay with K-562 leukemia. In addition, the growth with MALME-3M melanoma is 49.8%; with MDA-MB-231 breast, 69.7%; with RXF 393 renal, 72%; in the assay with SF-268 CNS, 83.8%; with SF-295 CNS, 93.8%; in the assay with SF-539 CNS it was 85.6%. The growth was 105% in the assay on UACC-257 melanoma and 70.7% in the assay on M14 melanoma.

Take `C=C1/C(=C\C=C2/CCC[C@]3(C)[C@@H]([C@H](C)CCCC(C)(C)O)CC[C@@H]23)C[C@@H](OC(=O)CBr)C[C@@H]1O`: the growth in the assay on NCI-H23 lung was 37.7%; with NCI-H226 lung it was 45.2%; in the assay on NCI-H322M lung, 94%; in the assay with HOP-62 NSCLC, 83.8%; in the assay with NCI-H460 lung, 92.1%; in the assay with HOP-92 NSCLC it was -67.5% (active). Besides, the growth in the assay with NCI-H522 lung is -68.8% (active); in the assay on A549/ATCC NSCLC, 66%; with 786-0 renal it was 6.95% (active); in the assay on COLO 205 colon, 19.4%; in the assay on DU-145 prostate, 92.7%; in the assay on K-562 leukemia it was 30.8%. Further, the growth with MALME-3M melanoma was -67.3% (active); in the assay on MDA-MB-231 breast, 20.5%; with RXF 393 renal it was 93.3%; in the assay with SF-268 CNS, 18%; with SF-295 CNS, 94.6%; with SF-539 CNS it was -43.1% (active). The growth with UACC-257 melanoma is 99.3%; with M14 melanoma it was 84.4%.

Take `C=C(C)Cn1c(SCC(=O)c2cccs2)nc2sc3c(c2c1=O)CCCC3`: the growth was 72.8% in the assay on NCI-H23 lung; 58.3% in the assay with NCI-H226 lung; 67.9% in the assay with NCI-H322M lung; 73.5% in the assay on HOP-62 NSCLC; 8.41% (active) with NCI-H460 lung; 92.4% in the assay with HOP-92 NSCLC. The growth is 58.1% in the assay with NCI-H522 lung; 41.1% with A549/ATCC NSCLC; 52.6% in the assay with 786-0 renal; 43.6% in the assay on COLO 205 colon; 50.9% with DU-145 prostate; 41% in the assay on K-562 leukemia. The growth in the assay on MALME-3M melanoma is 71.5%; in the assay on MDA-MB-231 breast, 65.5%; in the assay with RXF 393 renal, 52.2%; in the assay on SF-268 CNS, 42.2%; in the assay with SF-295 CNS it was 42.2%; with SF-539 CNS, 39.3%. The growth in the assay with UACC-257 melanoma is 81.5%; in the assay on M14 melanoma, 77.6%.
